Sampled rows, rich in hits. Any-hit rate of the full collection: about 0.26%.
CXXC DNA block: MLL CXXC-DNA interaction inhibition. Q03164. MLL-CXXC / FITC-HOXA9 DNA fluorescence polarization. Potency, µM (top dose mostly 115 µM), without a hit: top-dose activity change, negative = inhibition, hits mostly inhibitors. actives 0.037% (n = 290,000); active means well fitted inhibition curve with a large enough effect in the polarisation, with a control signal flat, not every such curve was filed as active; inconclusive means small, poorly fitted or top-dose-only effect, or effect the other way, or a change in a side signal; inactive means no such curve, though single readings can be large or run the other way; the % refers to the polarisation; further: potency means the concentration at half of the fitted maximal effect
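Steps: dispense CXXC domain solution (7 uM) → pin compounds or unlabeled HOX-A9 DNA control → 5 min ambient → add FLSN-HOX-A9 solution (50 nM) → spin → 30 min ambient → fluorescence polarization. Tris pH 7.5/NaCl/DTT/BSA buffer.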
Lamin A splicing: LMNA splicing modulation; AID 1487; HeLa LMNA splicing GFP/RFP minigene ratio, 48 h; actives 0.01% (n = 200,000); Potency, µM (top dose mostly 46.1 µM), for inactives: at the top dose ratio change, negative = inhibition, hits mostly inhibitors; active means well fitted inhibition curve with a large enough effect in the signal ratio, with a control signal flat, not every such curve was filed as active; inconclusive means small, poorly fitted or top-dose-only effect, or effect the other way, or a change in a side signal; the % refers to the signal ratio; further: potency means the concentration at half of the fitted maximal effect; on the % scale 0 is the no-effect control and ±100 the full control effect
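Read-out is the ratio of GFP to DsRed2 object intensity, acquired by 488 nm laser-scanning cytometry on HeLa lamin A-EGFP minigene reporter cells. Compound incubation 48 hrs at 37 °C in Opti-MEM with 2% FBS; DMSO 0.5% final.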
Epigenetic reg: epigenetic control regulation, reporter derepression. Potency, µM (doses to about 53.9 µM), for the others: top-dose GFP activation, usual class: activators. murine LDR cells, GFP reporter derepression, 30 h. actives 0.2% (n = 280,000). AID 1865; active means well fitted activation curve with a large enough effect; inconclusive means small, poorly fitted or top-dose-only effect; further: potency means the concentration at half of the fitted maximal effect; % of control where 0% means no effect; nearly all actives have a fitted effect of over 60% in size
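Reporter derepression read as number of fluorescent GFP-positive objects, 20-120 um in size, counted by laser-scanning cytometer. Mouse LDR line with an epigenetically silenced CMV-GFP locus; compound incubation 30 h, 37 C.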
Menin MLL FP FL: displaces fluorescein MLL peptide from human menin | Fluorescence polarization, fluorescein-MLL peptide displacement from menin | FP activity change, % at 61.4 µM | 290,000 tested, under 10 active; active means well fitted curve in the direction sought with a large enough effect in the polarisation, not every such curve was filed as active; inconclusive means small, poorly fitted or top-dose-only effect, or effect the other way, or a change in a side signal; inactive means no such curve, though single readings can be large or run the other way; the % refers to the polarisation; further: % of control where 0% means no effect
Menin MLL FP TR: inhibitors of human menin-MLL interaction, mutant MLL peptide | Menin + Texas Red MLL mutant peptide, fluorescence polarization | Potency, µM (series often up to 61.6 µM), inactives show at the top dose FP activity change, negative = inhibition, usual class: inhibitors | actives 0.23% (n = 270,000); active means well fitted inhibition curve with a large enough effect in the polarisation, with a control signal flat, not every such curve was filed as active; inconclusive means small, poorly fitted or top-dose-only effect, or effect the other way, or a change in a side signal; inactive means no such curve, though single readings can be large or run the other way; the % refers to the polarisation; further: potency means the concentration at half of the fitted maximal effect; % of control where 0% means no effect
* marks the source's active call; other numbers are inactive results; ? = inconclusive; . = no result shown; [ ] = remark or other dose.

SMILES | CXXC DNA block | Lamin A splicing | Epigenetic reg | Menin MLL FP FL | Menin MLL FP TR
COc1ccc(N=c2oc3c(OC)cccc3cc2C(=O)NCc2ccco2)cc1OC | 26% | -1% | 13µM* | 6 | 10%
CCCCN1C(=O)/C(=C/C=C2/CC(C)(C)CN2C)SC1=S | ? | ? | 14µM* | ? | 7%
COC(=O)c1ccc(NC(=S)NC(=O)c2cc(-c3ccccc3)nc3ccccc23)cc1 | 19% | 4% | 0% | 1 | 13µM*
Nc1c(C(=O)Nc2cccc(Cl)c2Cl)sc2nc(-c3cccnc3)ccc12 | 13% | -7% | 6% | 4 | 7%
CCN(c1ccccc1)S(=O)(=O)c1nnc(NC(=O)COc2ccc(OC)cc2)s1 | . | 8%[46 µM] | ? | . | .
CC(C)Oc1ccc(C(=O)Nc2ccc(-c3nc4ccccc4s3)cc2)cc1 | . | ? | 6% | . | .
O=C(Nc1ccccc1F)C(=Cc1sc(N2CCOCC2)nc1-c1ccccc1)C(=O)Nc1ccccc1F | ? | ? | 14µM* | ? | -19%
Cc1[nH]n(-c2ccccc2)c(=O)c1N=Nc1ccc(C(=O)O)cc1 | 2% | . | . | -2 | ?
CCC(=O)NC[C@H](Cc1ccc(OCCc2nc(-c3ccccc3)oc2C)cc1)N/C(C)=C\C(=O)c1ccc(C(F)(F)F)cc1 | . | . | . | 2 | 9%
O=C(NCCCN1CCOCC1)c1ccc(-n2c(=O)c(=O)[nH]c3ccccc32)cc1 | . | . | -2% | . | .
CCC(Nc1ncnc2ccc(-c3c(C)noc3C)cc12)c1ccccc1 (stereo not drawn) | . | . | . | -8 | 12%
CCOC(=O)/C=c1\s/c(=C\c2sccc2C)c(=O)n1CC(=O)NCc1ccc(C)cc1 | 2% | ? | 7.9µM* | 1 | 8%
COc1ccc(N=Cc2c(O)n(-c3cccc(C)n3)c(=O)c3ccccc23)c(OC)c1 | ? | . | 13µM* | ? | .
COc1cc(/C=C(\C#N)c2nc(-c3cc4ccccc4oc3=O)cs2)ccc1O | 28% | 4% | 4.5µM* | ? | ?
Oc1ccc(CN2CCCCC2)c2cccnc12 | 2% | ? | ? | 2 | -1%
CNC(=O)c1c(NC(=O)c2ccc(S(=O)(=O)N3CCCc4ccccc43)cc2)sc2c1CCN(C)C2 | ? | . | 22µM* | ? | .
c1ccc(-c2cnn3c(-c4ccccc4)c(-c4ccccc4)nc3n2)cc1 | ? | -9% | 2.8µM* | ? | 0%
O=C(Nc1nc(-c2ccccn2)cs1)c1ccc(Cl)s1 | 3% | ? | 22µM* | 0 | -1%[11.7 µM]
O=S(=O)(Nc1ccc(-c2nc3cccnc3s2)cc1)c1ccc(Cl)s1 | 6% | ? | -1% | -2 | ?
N=c1n(CC(=O)O)c2ccccc2n1Cc1ccccc1Cl | 0% | 9% | -4% | 4 | 2%
Cc1cc2nc3c(=O)[nH]c(=O)nc-3n(CC(O)C(O)C(O)CO)c2cc1C (stereo not drawn) | . | ? | 1% | ? | -2%
CN1CCc2c(sc(NC(=O)CSc3ccc(F)cc3)c2-c2nc3ccccc3s2)C1 | . | ? | 3.2µM* | . | .
CCCC(=O)NC(c1ccccc1OC)c1ccc2cccnc2c1O (stereo not drawn) | -5% | ? | 7.1µM* | 0 | -16%
COc1ccc(-c2nn(-c3ccccc3)cc2/C=N/NC(=O)c2cccc(S(=O)(=O)Nc3ccccc3Cl)c2)cc1 | 6% | ? | 0% | -3 | 16µM*
COC(=O)c1ccc(CNC(=O)c2ccc(COc3ccccc3)cc2)cc1 | 19% | 4% | 3% | -28 | 28µM*
SMILES | CXXC DNA block | Lamin A splicing | Epigenetic reg | Menin MLL FP FL | Menin MLL FP TR
COc1ccc(S(=O)(=O)N2CCN(c3ccccc3F)CC2)cc1-c1noc(C)n1 | . | . | 1.1µM* | . | .
COc1ccccc1-[n+]1c(C)cc(/C=C2\Sc3ccccc3N2C)cc1C | ? | . | 7.9µM* | ? | .
COc1ccc(N2CCN(CC(O)COc3ccc(F)cc3)CC2)cc1 (stereo not drawn) | -4% | . | . | -17 | 20µM*
O=C1/C(=C/c2ccc(N3CCCC3)cc2)NC(=S)N1C1CC1 | ? | ? | 18µM* | ? | 3%
CCCN1C(=O)/C(=C/c2c(N3CCNC(=O)C3CC(=O)OC)nc3c(C)cccn3c2=O)SC1=S (stereo not drawn) | ? | . | 14µM* | ? | .
CC(=O)N1CCc2c(sc(NC(=O)CSc3ccc(F)cc3)c2-c2nc3ccccc3s2)C1 | . | 2%[46 µM] | 8% | . | .
Oc1ccc(CN2CCC(Cc3ccccc3)CC2)c2cccnc12 | 31% | . | ? | -5 | ?
Cc1ccc(NC(=O)/C(C#N)=C/c2ccc(C)s2)c(C)c1 | 36% | ? | 3.2µM* | ? | ?
On1onc2c3cc(-c4ccccc4)nc3ccc21 | ? | ? | 16µM* | -1 | ?
O=C1c2cccc3c(N4CCCCC4)ccc(c23)C(=O)N1c1cccc(O)c1 | ? | . | 11µM* | ? | -27%
Cc1sc(-c2cc3c([nH]c2=O)CC(c2ccccc2)CC3=O)nc1-c1ccc(Cl)cc1 (stereo not drawn) | . | . | 18µM* | . | .
CCN1CCN(c2c(/C=C3\SC(=S)N(Cc4ccco4)C3=O)c(C)c(C#N)c(=O)n2C)CC1 | ? | . | 7.1µM* | ? | .
O=C(OCCN1C(=O)c2cccc3c(N4CCOCC4)ccc(c23)C1=O)c1cccc(Cl)c1 | ? | ? | 20µM* | ? | 1%
CCN1C(C)=C(C)S/C1=C1\SC(=S)N(NC(C)=O)C1=O | 15% | 10%[46 µM] | 0% | 3 | 2%
CCCC[n+]1ccn(-c2nc3ccccc3nc2[N-]S(=O)(=O)c2cccs2)c1 | -7% | . | 10µM* | ? | .
CCOC(=O)CC1C(=O)NCCN1C(=O)c1cc2c(=O)n3cccc(C)c3nc2s1 (stereo not drawn) | 3% | -9% | -2% | 3 | -9%
N#CCCn1c(=O)c(CCc2ccccc2)nc2cnc(N3CCOCC3)nc21 | . | . | . | ? | 40µM*
CCCCN1C(=O)/C(=C/C=C2\Oc3ccccc3N2CC)SC1=S | ? | . | 1µM* | ? | ?
CC(C)N(CCNC(=O)c1ccc(Cc2nc3ccccc3[nH]2)cc1)C(C)C | . | . | 8% | . | .
O=C(Cn1cnc2ccccc21)Nc1ccc(SC(F)F)cc1 | 8% | ? | -1% | 2 | -1%
CCOC(=O)c1nn(-c2ccc(Cl)cc2)c(=O)c(C#N)c1C | -2% | . | . | -1 | 0%
CCSc1ncc(Cl)c(C(=O)Nc2sc3c(c2C(=O)NC)CCCC3)n1 | . | . | 7.1µM* | . | .
CCOC(=O)CCN1C(=O)[C@@H]2[C@H]3C(=CC[C@H]2C1=O)C(=O)[C@H]1O[C@H]1[C@H]3O | . | . | ? | -27[11.7 µM] | 1%[11.7 µM]
C=C1CC[C@H](O)C/C1=C/C=C1\CCC[C@]2(C)C([C@H](C)CC[C@@H](O)C(C)(C)O)CC[C@@H]12 (stereo partly drawn) | . | . | 1% | . | .
Cc1ccc(C)c(-n2c3nc(=O)[nH]c(=O)c-3cc3cc([N+](=O)[O-])ccc32)c1 | 14% | 11µM* | 1% | ? | ?
C/C(=N\NC(=O)c1ccccc1F)c1ccc2c(c1)Nc1ccccc1S2 | 0% | -4% | 11µM* | 4 | ?

Assay outcomes from PubChem.
